PubChem BioAssay AID1159580 (chemical genetic matrix, 2015)
Where “and” joins values, the source holds several entries; their conditions need not be identical. Equal values may be shown once. Screen size: about 5,500 compounds; about 2,000 (36%) were called active. Another 18% or so got no clear call; they are omitted. No stated cut-off is given here; in the data, active means normalized growth mostly below about 0.91 (no sharp cut-off); inconclusive means no clear call, values can overlap the other calls; inactive means mostly above about 0.92. The list shows a part of the results.

Test: chemical genetic growth profiling, strain panel (AID 1159580);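 further: tested at 20 µM; growth read once vehicle control cultures reached saturation at 30 °C; 1 = growth at the plate median or of vehicle wells; lower values mean less growth of the strain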
Settings: S. cerevisiae deletion strains, growth OD

Measured: normalized growth

CCCCCC(O)C1C(=O)OC(C)C(O)/C=C/C=C/C=C/C=C/C=C(\C)C(O)CC(O)CC(O)CC(O)CC(O)CC(O)CC1O (configuration not stated)
inactive: locus YAL013W, strain DEP1, hits give low values 1.01 | locus YAL021C, strain ccr4, hits give low values 1.01 | locus YAL026C, strain drs2, hits give low values 0.994 | locus YAL030W, strain snc1, hits give low values 0.985 | locus YBL061C, strain skt5, hits give low values 0.982 | locus YBR009C, strain hhf1, hits give low values 0.996 | locus YBR021W, strain FUR4, hits give low values 1.02 | locus YBR023C, strain chs3, hits give low values 0.989 | locus YBR171W, strain sec66, hits give low values 0.982 | locus YBR229C, strain ROT2, hits give low values 1.01 | locus YBR231C, strain swc5, hits give low values 0.992 | locus YBR279W, strain paf1, hits give low values 0.993 | locus YCL011C, strain gbp2, hits give low values 1 | locus YCL016C, strain dcc1, hits give low values 0.986 | locus YCL029C, strain bik1, hits give low values 1.03 | locus YCL061C, strain MRC1, hits give low values 0.992 | locus YCL069W, strain vba3, hits give low values 0.993 | locus YCR088W, strain abp1, hits give low values 0.993 | locus YDL005C, strain med2, hits give low values 0.995 | locus YDL035C, strain GPR1, hits give low values 1.02 | locus YDL040C, strain nat1, hits give low values 0.99 | locus YDL074C, strain BRE1, hits give low values 1.01 | locus YDL101C, strain DUN1, hits give low values 1.01 | locus YDL134C, strain PPH21, hits give low values 1.01 | locus YDL185W, strain tfp1, hits give low values 1.03 | locus YDL192W, strain arf1, hits give low values 1.04 | locus YDR001C, strain nth1, hits give low values 0.983 | locus YDR069C, strain doa4, hits give low values 0.996 | locus YDR101C, strain arx1, hits give low values 1.02 | locus YDR137W, strain rgp1, hits give low values 1.01 | locus YDR150W, strain NUM1, hits give low values 1.02 | locus YDR159W, strain sac3, hits give low values 0.96 | locus YDR162C, strain NBP2, hits give low values 1.02 | locus YDR195W, strain ref2 0.96 | locus YDR297W, strain sur2, hits give low values 1.01 | locus YDR318W, strain mcm21, hits give low values 1.03 | locus YDR334W, strain swr1, hits give low values 0.986 | locus YDR335W, strain msn5, hits give low values 0.985 | locus YDR388W, hits give low values 1.03 | locus YDR392W, strain spt3, hits give low values 0.937 | locus YDR502C, strain sam2, hits give low values 1.01 | locus YEL003W, strain gim4, hits give low values 0.993 | locus YEL037C, strain rad23, hits give low values 1.02 | locus YEL061C, strain CIN8 (second series), hits give low values 0.98 | locus YEL061C, strain CIN8, hits give low values 1 | locus YER015W, strain faa2, hits give low values 0.991 | locus YER016W, strain bim1, hits give low values 0.986 | locus YER110C, hits give low values 1.02 | locus YER111C, strain swi4, hits give low values 0.996 | locus YER155C, strain BEM2 (second series), hits give low values 0.976 | locus YER155C, strain BEM2, hits give low values 1.02 | locus YER167W, strain BCK2, hits give low values 1.04 | locus YFR010W, strain ubp6, hits give low values 0.984 | locus YGL078C, strain dbp3, hits give low values 1.01 | locus YGL086W, strain mad1, hits give low values 1.03 | locus YGL167C, strain pmr1, hits give low values 0.984 | locus YGL173C, strain kem1, hits give low values 0.993 | locus YGL227W, strain vid30, hits give low values 0.989 | locus YGL240W, strain doc1, hits give low values 0.981 | locus YGL248W, strain PDE1, hits give low values 1.01 | locus YGL253W, strain hxk2, hits give low values 1 | locus YGR078C, strain PAC10, hits give low values 1 | locus YGR135W, strain pre9, hits give low values 1.02 | locus YGR229C, strain SMI1, hits give low values 1.02 | locus YGR252W, strain gcn5, hits give low values 1.04 | locus YHR013C, strain ard1, hits give low values 0.966 | locus YHR027C, strain rpn1, hits give low values 0.994 | locus YHR030C, strain SLT2, hits give low values 1.01 and 0.963 | locus YHR079C, strain IRE1 (second series), hits give low values 1.02 | locus YHR079C, strain IRE1, hits give low values 0.959 | locus YHR094C, strain hxt1, hits give low values 1.02 | locus YHR129C, strain ARP1, hits give low values 1 | locus YHR142W, strain chs7, hits give low values 1.01 | locus YHR200W, strain rpn10, hits give low values 1.02 | locus YIL066C, strain RNR3, hits give low values 1.01 | locus YIL073C, strain SPO22, hits give low values 1.12 | locus YIL125W, strain kgd1, hits give low values 1.03 | locus YIR030C, strain dcg1, hits give low values 1.02 | locus YJL092W, strain hpr5, hits give low values 0.985 | locus YJL095W, strain BCK1 (second series), hits give low values 0.988 | locus YJL095W, strain BCK1, hits give low values 1.01 and 0.975 | locus YJL115W, strain asf1, hits give low values 0.991 | locus YJL129C, strain trk1, hits give low values 0.976 | locus YJL134W, strain LCB3, hits give low values 1.01 | locus YJL154C, strain vps35, hits give low values 0.985 | locus YJL164C, strain tpk1, hits give low values 1 | locus YJL166W, strain qcr8, hits give low values 0.997 | locus YJL168C, strain set2, hits give low values 1.02 | locus YJL187C, strain SWE1 (second series), hits give low values 1 | locus YJL187C, strain SWE1, hits give low values 0.995 | locus YJR043C, strain POL32, hits give low values 1.03 | locus YJR066W, strain TOR1, hits give low values 0.939
